p53 PUMA act = mutant p53 pathway re-activators, primary screen, cell-based, SW480, luciferase, single point, HTS; SW480 PUMA-promoter luciferase, p53 mutant reactivation; activation, % at 9.98 µM; 28,000 compounds, 1.5% hits; AID 624151, 2012; in the data active means activation above about 52%
ID4 binder = binders of human ID4 protein, primary screen, biochemical, small molecule microarray, single point; 31,000 compounds, 1.2% hits; AID 624137, 2012; DNA-binding protein inhibitor ID-4 (Homo sapiens), P47928; Flag-ID4 binding, fluorescence F/B; calls only; call rule not given here;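 further: a binder raises fluorescence above local background on the spot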
Target sequence (P47928 whole entry, looked up): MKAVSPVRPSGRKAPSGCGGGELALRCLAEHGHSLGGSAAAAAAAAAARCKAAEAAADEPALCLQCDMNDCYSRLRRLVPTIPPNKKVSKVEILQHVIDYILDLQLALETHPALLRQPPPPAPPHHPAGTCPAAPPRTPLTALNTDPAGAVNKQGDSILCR
Numbers without * were called inactive; i = inactive; ? = inconclusive; . = not tested or not shown; + = active, no number. Rows were chosen to be rich in hits. Some 2.2% of all compounds tested hit in one or more screens of this group.

SMILES	p53 PUMA act	ID4 binder
C[C@@H]1CN([C@@H](C)CO)C(=O)CCCn2cc(nn2)CO[C@@H]1CN(C)C(=O)Nc1ccc(-c2cccs2)cc1	3	i
C[C@@H]1CN([C@@H](C)CO)C(=O)c2cc(-c3cccnc3)cnc2O[C@H]1CN(C)C	.	+
C=CCOC(=O)[C@@H]1[C@H]2C(=O)O[C@H](c3ccccc3)[C@H](c3ccccc3)N2[C@H](c2ccc(OCCOC(=O)[C@@H]3C[C@@H]4C(=O)N[C@@H](CCCCNC(C)=O)C(=O)N4[C@@H]3c3ccc(O)cc3)cc2)[C@@]12C(=O)Nc1ccc(I)cc12	.	i
C[C@H](CO)N1C[C@H](C)[C@@H](CN(C)C(=O)Nc2ccc(C(F)(F)F)cc2)Oc2ccc(NC(=O)NC3CCCCC3)cc2C1=O	-15	i
COc1ccc(S(=O)(=O)Nc2ccc3c(c2)C(=O)N([C@@H](C)CO)C[C@@H](C)[C@@H](CN(C)S(=O)(=O)c2c(C)noc2C)O3)cc1	1	i
C[C@@H]1CN([C@@H](C)CO)C(=O)c2cc(-c3cccc(F)c3)cnc2O[C@H]1CN(C)Cc1cccc(F)c1	.	i
C[C@@H]1CN([C@@H](C)CO)C(=O)CCCn2nncc2CO[C@H]1CN(C)C(=O)Nc1ccccc1F	7	+
C[C@@H]1CCCCO[C@H](CN(C)C(=O)Cc2ccccc2)[C@H](C)CN([C@@H](C)CO)C(=O)c2cc(NC(=O)c3ccncc3)ccc2O1	-3	i
COC(=O)C[C@H]1C=C[C@@H](NC(=O)Nc2ccc(C(F)(F)F)cc2)[C@@H](CO)O1	.	i
C[C@@H]1CN([C@H](C)CO)C(=O)c2cc(NC(=O)c3ccncc3)ccc2O[C@@H](C)CCCCO[C@@H]1CN(C)C(=O)Nc1cccc2ccccc12	-19	+
COc1ccc(S(=O)(=O)Nc2ccc3c(c2)CC(=O)N([C@@H](C)CO)C[C@H](C)[C@@H](CN(C)S(=O)(=O)c2ccc(OC)cc2)O3)cc1	3	i
O=C(COc1ccc(Br)cc1CO)Nc1ccccc1F	112*	i
C[C@@H]1CN([C@H](C)CO)C(=O)c2cc(NC(=O)c3ccncc3)ccc2O[C@H]1CN(C)C	0	i
C[C@@H]1CN([C@H](C)CO)C(=O)c2cc(-c3cccnc3)cnc2O[C@H]1CN(C)C	.	i
COc1ccc(-c2nn(C)c(=O)c3ccccc23)cc1NC(=O)Cn1nc(C)c2ccccc2c1=O	36	i
COc1ccccc1NC(=O)c1ccccc1S(=O)(=O)c1ccccc1[N+](=O)[O-]	-11	i
C[C@@H](O)C#Cc1cnc2c(c1)C(=O)N([C@@H](C)CO)C[C@H](C)[C@@H](CN(C)C(=O)CN1CCOCC1)O2	3	i
Cc1cc(C(F)(F)F)c(C#N)c(SCC(=O)Nc2ccc(Cl)cc2)n1	124*	i
COc1cc2c(cc1OC)CN(C(=O)[C@@H]1[C@H]3C(=O)O[C@H](c4ccccc4)[C@H](c4ccccc4)N3[C@H](c3ccc(O)cc3)[C@@]13C(=O)Nc1ccc(C#CC4(O)CCCCCC4)cc13)CC2	.	i
Cc1noc(C)c1S(=O)(=O)Nc1ccc2c(c1)CC(=O)N([C@H](C)CO)C[C@@H](C)[C@H](CN(C)S(=O)(=O)c1ccccc1)O2	1	i
Cc1cc(OCC(=O)Nc2ncn[nH]2)c(C)cc1Br	57*	i
COc1ccccc1OCC(=O)Nc1ccc(C)cc1[N+](=O)[O-]	119*	i
C[C@@H]1CN([C@@H](C)CO)C(=O)c2cc(C#Cc3ccccc3)cnc2O[C@@H]1CN(C)Cc1ccccn1	.	i
Cc1noc(C)c1NC(=O)N(C)C[C@H]1Oc2cc(C#CCN(C)C)ccc2S(=O)(=O)N([C@@H](C)CO)C[C@@H]1C	.	i
CCn1cc(C(=O)OCc2ccc3nonc3c2)c(=O)c2ccc(C)nc21	2	i
SMILES	p53 PUMA act	ID4 binder
C/C=C/c1cnc2c(c1)C(=O)N([C@@H](C)CO)C[C@@H](C)[C@@H](CN(C)S(=O)(=O)c1cccs1)O2	.	i
CNC(=O)c1cc(Br)cc2c1OCC2	-1	i
Cc1cccc(OCC(=O)Nc2cccc(-c3nnc(-c4ccccc4)o3)c2)c1C	68*	i
O=C(NCc1ccc(F)cc1)[C@H]1C[C@H]2C(=O)NCC(=O)N2[C@H]1c1ccc(O)cc1	.	i
CC(=O)N(C)C[C@@H]1Oc2cc(-c3cncnc3)ccc2S(=O)(=O)N([C@@H](C)CO)C[C@@H]1C	12	.
Cc1ccc(NC(=O)COc2ccc(Br)cc2CO)cc1	68*	i
COc1cc2c(cc1NC(=S)NCCc1ccc(OC)c(OC)c1)oc1ccccc12	-6	i
C[C@@H]1CN([C@@H](C)CO)C(=O)CCCn2nncc2CO[C@@H]1CN(C)C(=O)Nc1ccccc1F	7	i
Cc1ccc(N(C(C)C(=O)Nc2ccc3c(c2)OCCO3)S(C)(=O)=O)cc1 (stereo not given)	5	i
C[C@H]1CN([C@@H](C)CO)C(=O)c2cc(C3=CCCCC3)cnc2O[C@H]1CN(C)S(=O)(=O)c1cn(C)cn1	-2	+
O=C(NCc1cccnc1)c1cccc(NC(=O)c2ccco2)c1	-2	+
COc1ccc(OCCNc2c([N+](=O)[O-])c(=O)oc3ccccc23)cc1	37	i
CCC(SC1=NCCS1)C(=O)Nc1ccc(-c2nc3ccc(C)cc3s2)cc1 (stereo not given)	?	i
O=C(COc1ccc(Br)cc1CO)Nc1ccccc1	127*	i
CCCNC(=O)N1[C@H](C#N)[C@@H](c2ccc(-c3ccccc3F)cc2)[C@H]1CO	.	i
Cc1cc(C)c(S(=O)(=O)N(C)CC(=O)O)c(C)c1	-12	i
Cn1nnnc1SCC(=O)Nc1ccc(C(=O)O)cc1	-4	i
C[C@@H]1CN([C@@H](C)CO)C(=O)c2cc(NC(=O)c3ccncc3)ccc2O[C@@H](C)CCCCO[C@H]1CN(C)C(=O)Cc1ccccc1	3	+
CC(C)NC(=O)N(C)C[C@H]1OCCCC[C@@H](C)Oc2ccc(NC(=O)Nc3ccc(C(F)(F)F)cc3)cc2C(=O)N([C@@H](C)CO)C[C@H]1C	-64	i
CC(C)c1ccc2c(c1)C(O)CC1C(C)(CO)CCCC21C (stereo not given)	-5	i
CNC[C@H]1Oc2ncc(C3=CCCCC3)cc2C(=O)N([C@@H](C)CO)C[C@H]1C	-1	+
CC1(C)CC(=O)c2c(O)cc(OCC(=O)c3cccc([N+](=O)[O-])c3)cc2O1	75*	i
CNC[C@@H]1Oc2ncc(C#Cc3ccc(OC)c(OC)c3)cc2C(=O)N([C@H](C)CO)C[C@@H]1C	2	+
O=C(CSc1nnc(-c2ccccc2F)n1-c1ccccc1)Nc1ccccc1C(F)(F)F	-12	i
C[C@H]1CN([C@@H](C)CO)C(=O)c2cc(-c3cccc(F)c3)cnc2O[C@@H]1CN(C)Cc1ccccc1	.	i
C[C@H]1CN([C@@H](C)CO)C(=O)c2ccccc2-c2ccccc2CO[C@@H]1CN(C)S(=O)(=O)c1ccccc1F	7	i
CC(=O)c1c(C)oc2ccc(NS(=O)(=O)c3cccc4cccnc34)cc12	-22	i
COc1cc(CO)ccc1OCC(=O)Nc1ccc(Br)cc1	?	i
CN1C(=O)N[C@@H]2c3ccccc3O[C@@]1(C)[C@@H]2CO	.	i
Cc1ccc(NC(=O)COc2ccc(C(C)(C)C)cc2Br)c([N+](=O)[O-])c1	40	i

From PubChem
